The full ranking holds about 16,000 sequences; the median of “rpm ratio (pull-down/input)” is about 0.5, and the highest 2% start at about 5.5. For the sample, the highest values were picked, then their nearest neighbours and some sequences at random.

The target in the assay is T1, MBP-FoxP3dN (Mus musculus, UniProt Q99JB6 188-423).
T1 sequence: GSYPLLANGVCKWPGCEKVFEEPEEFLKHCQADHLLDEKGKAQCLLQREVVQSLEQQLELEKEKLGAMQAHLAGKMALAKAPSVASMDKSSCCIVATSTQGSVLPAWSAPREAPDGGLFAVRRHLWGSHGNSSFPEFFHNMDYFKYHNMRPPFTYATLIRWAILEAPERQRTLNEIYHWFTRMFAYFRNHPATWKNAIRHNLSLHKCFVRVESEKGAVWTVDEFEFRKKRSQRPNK
The assay can be described thus: PD-seq (MBP pull-down with sequencing); 20 mM Tris-HCl pH 7.5, 100 mM NaCl, 1.5 mM MgCl2, 0.4 uM protein, 0.1 uM dsDNA library, 30 min, room temperature, amylose pull-down; high values mean tight binding. Particulars: protein: recombinant; tags: His6-MBP; chain copies: 2; dsDNA, one strand shown. Summed up: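 In Tris pH 7.5 buffer with NaCl and MgCl2, 0.4 µM His6-MBP-tagged mouse FoxP3 or FoxP1 fragment lacking the N-terminus, from E. coli, met 0.1 µM Klenow-filled double-stranded degenerate DNA library for 30 min at room temperature. Three washes on amylose resin followed capture of the complexes, then proteinase K release of DNA, PCR barcoding and Illumina sequencing. Binding is taken as pooled-replicate reads-per-million enrichment of pull-down relative to input.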
In the case of “GATGATTGTTCTCCCAGCTGATGAATTATCTGTATCGAGTAAACAAATTTTCCTAATCTTTCTGTTCAAGCGCCATCTAC”, the binding signal is 0.545 RPM ratio (pull-down/input).

Regarding “GATGATTGTTCTCCCAGCTGATGAATTATTGCGATCGAGTAAACAAATTTTCCTAATCTTTCTGTTCAAGCGCCATCTAC”, the binding signal is 1.08 RPM ratio (pull-down/input).

With “GATGATTGTTCTCCCAGCTGATGAATTTCTTGTGTCGAGTAAACAAATTTTCCTAATCTTTCTGTTCAAGCGCCATCTAC”, the binding signal was 1.59 RPM ratio (pull-down/input).

For “GATGATTGTTCTCCCAGCTGATGAATTATCGTATTCGAGTAAACAAATTTTCCTAATCTTTCTGTTCAAGCGCCATCTAC”, the binding signal was 1.35 RPM ratio (pull-down/input).

As to “GATGATTGTTCTCCCAGCTGATGAATTCCGCAATTCGAGTAAACAAATTTTCCTAATCTTTCTGTTCAAGCGCCATCTAC”, the binding signal is 4.91 RPM ratio (pull-down/input).

As to “GATGATTGTTCTCCCAGCTGATGAATTAGTTATGTCGAGTAAACAAATTTTCCTAATCTTTCTGTTCAAGCGCCATCTAC”, the binding signal is 3.79 RPM ratio (pull-down/input).

Consider “GATGATTGTTCTCCCAGCTGATGAATTAGGGCATTCGAGTAAACAAATTTTCCTAATCTTTCTGTTCAAGCGCCATCTAC”, for which the binding signal was 5.05 RPM ratio (pull-down/input).

With “GATGATTGTTCTCCCAGCTGATGAATTTGTTATGTCGAGTAAACAAATTTTCCTAATCTTTCTGTTCAAGCGCCATCTAC”, the binding signal is 6.84 RPM ratio (pull-down/input).

As for “GATGATTGTTCTCCCAGCTGATGAATTATGATTTTCGAGTAAACAAATTTTCCTAATCTTTCTGTTCAAGCGCCATCTAC”, the binding signal is 1.8 RPM ratio (pull-down/input).

As for “GATGATTGTTCTCCCAGCTGATGAATTTGGCGACTCGAGTAAACAAATTTTCCTAATCTTTCTGTTCAAGCGCCATCTAC”, the binding signal is 1.79 RPM ratio (pull-down/input).

In the case of “GATGATTGTTCTCCCAGCTGATGAATTGTATTTCTCGAGTAAACAAATTTTCCTAATCTTTCTGTTCAAGCGCCATCTAC”, the binding signal was 2.06 RPM ratio (pull-down/input).

As for “GATGATTGTTCTCCCAGCTGATGAATTATGCCTATCGAGTAAACAAATTTTCCTAATCTTTCTGTTCAAGCGCCATCTAC”, the binding signal was 2.91 RPM ratio (pull-down/input).

As for “GATGATTGTTCTCCCAGCTGATGAATTATTTCTGTCGAGTAAACAAATTTTCCTAATCTTTCTGTTCAAGCGCCATCTAC”, the binding signal was 0.335 RPM ratio (pull-down/input).

As for “GATGATTGTTCTCCCAGCTGATGAATTGTTTGATTCGAGTAAACAAATTTTCCTAATCTTTCTGTTCAAGCGCCATCTAC”, the binding signal is 2.06 RPM ratio (pull-down/input).

Regarding “GATGATTGTTCTCCCAGCTGATGAATTGTTTGGGTCGAGTAAACAAATTTTCCTAATCTTTCTGTTCAAGCGCCATCTAC”, the binding signal is 4.43 RPM ratio (pull-down/input).

As for “GATGATTGTTCTCCCAGCTGATGAATTTTCAACTTCGAGTAAACAAATTTTCCTAATCTTTCTGTTCAAGCGCCATCTAC”, the binding signal is 0.307 RPM ratio (pull-down/input).

As to “GATGATTGTTCTCCCAGCTGATGAATTGGGGGCATCGAGTAAACAAATTTTCCTAATCTTTCTGTTCAAGCGCCATCTAC”, the binding signal is 0.87 RPM ratio (pull-down/input).

As for “GATGATTGTTCTCCCAGCTGATGAATTGGGTGGTTCGAGTAAACAAATTTTCCTAATCTTTCTGTTCAAGCGCCATCTAC”, the binding signal is 0.736 RPM ratio (pull-down/input).

For “GATGATTGTTCTCCCAGCTGATGAATTGGGAACTTCGAGTAAACAAATTTTCCTAATCTTTCTGTTCAAGCGCCATCTAC”, the binding signal is 0.252 RPM ratio (pull-down/input).

As for “GATGATTGTTCTCCCAGCTGATGAATTATGAAATTCGAGTAAACAAATTTTCCTAATCTTTCTGTTCAAGCGCCATCTAC”, the binding signal is 0.632 RPM ratio (pull-down/input).

For “GATGATTGTTCTCCCAGCTGATGAATTAGTGCATTCGAGTAAACAAATTTTCCTAATCTTTCTGTTCAAGCGCCATCTAC”, the binding signal is 7.28 RPM ratio (pull-down/input).

Turning to “GATGATTGTTCTCCCAGCTGATGAATTAATTTGCTCGAGTAAACAAATTTTCCTAATCTTTCTGTTCAAGCGCCATCTAC”, the binding signal is 3.03 RPM ratio (pull-down/input).

With “GATGATTGTTCTCCCAGCTGATGAATTTCGCATGTCGAGTAAACAAATTTTCCTAATCTTTCTGTTCAAGCGCCATCTAC”, the binding signal was 5.75 RPM ratio (pull-down/input).

Take “GATGATTGTTCTCCCAGCTGATGAATTTCTGTGGTCGAGTAAACAAATTTTCCTAATCTTTCTGTTCAAGCGCCATCTAC”: the binding signal was 0.335 RPM ratio (pull-down/input).

“GATGATTGTTCTCCCAGCTGATGAATTCCGCAGATCGAGTAAACAAATTTTCCTAATCTTTCTGTTCAAGCGCCATCTAC”: the binding signal was 0.352 RPM ratio (pull-down/input).

Take “GATGATTGTTCTCCCAGCTGATGAATTGTTTGTCTCGAGTAAACAAATTTTCCTAATCTTTCTGTTCAAGCGCCATCTAC”: the binding signal is 7.63 RPM ratio (pull-down/input).

Take “GATGATTGTTCTCCCAGCTGATGAATTTCCGCATTCGAGTAAACAAATTTTCCTAATCTTTCTGTTCAAGCGCCATCTAC”: the binding signal was 6.24 RPM ratio (pull-down/input).

“GATGATTGTTCTCCCAGCTGATGAATTAGAATGTTCGAGTAAACAAATTTTCCTAATCTTTCTGTTCAAGCGCCATCTAC”: the binding signal is 0.671 RPM ratio (pull-down/input).

For “GATGATTGTTCTCCCAGCTGATGAATTTAGCGCCTCGAGTAAACAAATTTTCCTAATCTTTCTGTTCAAGCGCCATCTAC”, the binding signal is 1.56 RPM ratio (pull-down/input).

On to “GATGATTGTTCTCCCAGCTGATGAATTCTTTGTATCGAGTAAACAAATTTTCCTAATCTTTCTGTTCAAGCGCCATCTAC”, for which the binding signal is 0.57 RPM ratio (pull-down/input).

For “GATGATTGTTCTCCCAGCTGATGAATTGCAGCAATCGAGTAAACAAATTTTCCTAATCTTTCTGTTCAAGCGCCATCTAC”, the binding signal is 2.72 RPM ratio (pull-down/input).

On to “GATGATTGTTCTCCCAGCTGATGAATTCCGACGATCGAGTAAACAAATTTTCCTAATCTTTCTGTTCAAGCGCCATCTAC”, for which the binding signal was 0.285 RPM ratio (pull-down/input).

Consider “GATGATTGTTCTCCCAGCTGATGAATTTGTATATTCGAGTAAACAAATTTTCCTAATCTTTCTGTTCAAGCGCCATCTAC”, for which the binding signal was 6.34 RPM ratio (pull-down/input).

With “GATGATTGTTCTCCCAGCTGATGAATTGTTTCTGTCGAGTAAACAAATTTTCCTAATCTTTCTGTTCAAGCGCCATCTAC”, the binding signal was 1 RPM ratio (pull-down/input).

For “GATGATTGTTCTCCCAGCTGATGAATTTTGCGATTCGAGTAAACAAATTTTCCTAATCTTTCTGTTCAAGCGCCATCTAC”, the binding signal is 2.4 RPM ratio (pull-down/input).

Consider “GATGATTGTTCTCCCAGCTGATGAATTGCGAATCTCGAGTAAACAAATTTTCCTAATCTTTCTGTTCAAGCGCCATCTAC”, for which the binding signal is 2.16 RPM ratio (pull-down/input).

The values are drawn from paper PMC12820563, “FoxP3 forms a head-to-head dimer in vivo and stabilizes its multimerization on adjacent microsatellites”.
